A selection: hits, their analogues and other compounds. The true share with any hit is near 7.8%.
HCV inhibitor – inhibitors of hepatitis C virus infection; AID 651820; 340,000 compounds, 3.4% hits; Huh7.5.1 HCVcc-Cre infection, luciferase reporter, 44 h; Potency, µM (top dose mostly 41.8 µM), actives largely listed as inhibitors; active = well fitted inhibition curve with a large enough effect; inconclusive = small, poorly fitted or top-dose-only effect, or another doubt; inactive = no such curve, though single readings can be large or run the other way
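Cells seeded at 1,000/well and cultured 4 h, then compounds added followed by HCVcc-Cre virus (~0.5 moi). After 44 h further culture, luciferase substrate was added, plates held 15 min at room temperature, and luminescence read for 15 sec.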
VACV mCherry inh – inhibitors of vaccinia virus infection (mCherry reporter signal) | 310,000 compounds, 0.63% hits | Vaccinia virus mCherry reporter infection, fluorescence | Potency, µM (series often up to 36.5 µM), most hits filed as inhibitors; calls by dose curve; tested in A549 cells; also: nearly all actives have a fitted effect of over 35% in size
VACV Venus inh – inhibitors of vaccinia virus (Venus reporter) | 330,000 compounds, 0.46% hits | Vaccinia virus Venus reporter expression, fluorescence | Potency, µM (highest dose often 36.5 µM), actives largely listed as inhibitors | AID 720580; calls by dose curve; tested in A549 cells; also: nearly all actives have a fitted effect of over 30% in size
HCMV antiviral – blocks human cytomegalovirus replication; AID 1259415; HFF cells, HCMV-luciferase reporter, 72 h; active compounds read low; activity change, negative = inhibition, % at 57.5 µM; 410,000 compounds, 4.5% hits; in the data active = activity change below about -60%; inconclusive = no clear call, values can overlap the other calls; inactive = above about -39%
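Luciferase read-out from HCMV-luciferase-infected HFFs (MOI 1 PFU/cell) 72 h post infection at 37C; compounds added after 16 h cell attachment; activity normalized between buffer-only basal and Salinomycin (10uM) inhibitor controls.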
MARV entry inh – Marburg virus entry inhibition; Marburg virus pseudotyped entry inhibition, cell reporter; Potency, µM (titrated, usually from 37.8 µM), hits mostly inhibitors; 300,000 compounds, 1.8% hits; calls by dose curve; tested in HEK293 cells
Lassa entry inh – inhibitors of Lassa virus binding or cell entry. Potency, µM (highest dose often 37.9 µM), most hits filed as inhibitors. AID 540256. Lassa virus pseudotype entry inhibition, cell reporter. 300,000 compounds, 1.2% hits; calls by dose curve; tested in HEK293 cells; also: nearly all actives have a fitted effect of over 50% in size
Numbers stand for hits; i = inactive; ? = inconclusive; nt = not tested or not shown; ! = not active in a repeat; [ ] = another dose, or the depositor's remark.

SMILES	HCV inhibitor	VACV mCherry inh	VACV Venus inh	HCMV antiviral	MARV entry inh	Lassa entry inh
NNC(=O)c1cccc(COc2ccc(Br)cc2)c1	i	i	i	i	?	?
N/C(=N\OC(=O)c1ccc([N+](=O)[O-])cc1Cl)c1ccccn1	?	2.8µM	?	-72	?	?
Cc1noc(C)c1C(=O)OCC(=O)Nc1cccc(S(=O)(=O)N(C)C)c1	i	i	i	i	i	i
COc1cccc(CNC(=O)C2CCN(c3nnc(-n4c(C)ccc4C)s3)CC2)c1OC	nt	i	i	i	i	i
O=S(=O)(c1ccc(Cl)cc1)N1CCCC(c2nc(-c3ccc(F)cc3)no2)C1 (centres undefined)	i	i	i	i	nt	nt
COc1ccc(-n2cc(CNCCc3cscn3)c(-c3ccccc3Cl)n2)cc1	i	i	i	i	?	i
O=C(CCCN1C(=O)/C(=C/c2cccc(Br)c2)SC1=S)Nc1cccnc1	?	?	i	-99.4	?	?
O=C(c1ccc(Oc2ccc([N+](=O)[O-])cc2)cc1)N1CCCCCC1	25µM	i	i	i	5.6µM	?
COc1ccc(/C=N/NC(=O)c2ccc(N(C)S(=O)(=O)c3ccccc3)cc2)cc1	12.6µM	nt	nt	i	nt	nt
O=C(CSc1ccsc1[N+](=O)[O-])N1CCCCCC1	i	nt	nt	-72.2	nt	nt
COc1ccc(-n2c(=O)c3c4c(sc3n(Cc3ccc(C(C)(C)C)cc3)c2=O)CCC4)c(OC)c1	nt	i	i	?	?	?
C/C(=N\N1CCN(Cc2ccc(Cl)cc2)CC1)c1ccc([N+](=O)[O-])cc1	11µM	i	i	i	?	i
C=CCN1C[C@H](C)N(C(c2ccc(C(=O)N(CC)CC)cc2)c2cccc(OC)c2)CC1C (some centres undefined)	nt	nt	nt	-65.3	nt	nt
COc1ccc(OC)c(-c2cc(C(=O)Nc3c(C)nn(Cc4ccc(Cl)cc4)c3C)no2)c1	14.1µM	nt	nt	i	?	?
CCOC(=O)CN1C(=O)[C@]2(OCCC=C[C@@H]2C)c2cc(OC)ccc21	nt	nt	nt	nt	i	nt
Cc1ccc2nc(N/N=C/c3ccccc3C#N)nc(-c3ccccc3)c2c1	?	i	i	?	13µM	?
COc1ccc2c(c1)[C@@H](NC(=O)c1c(C)noc1C)[C@H](C)[C@@H](c1ccccc1)N2C(=O)NC(C)C	nt	nt	nt	i	nt	nt
COc1cccc(CCNC(=O)c2c(O)nc3ccccn3c2=O)c1	nt	i	i	?	?	nt
O=[N+]([O-])c1cccc2c([As](=O)(O)O)cccc12	?	i	i	-73.5	i	i
Oc1c(CN2CCOCC2)cc(COCc2ccccc2)c2cccnc12	?	7.1µM	?	-95	?	?
COc1ccc(N(C)C(=O)C2CCN(S(=O)(=O)c3cccc4nonc34)CC2)c(OC)c1	i	i	i	-61	?	?
O=C(Nc1ccc(F)cc1F)c1ccc2nc(N3CCOCC3)sc2c1	13µM	i	i	i	nt	nt
O=C(OCc1cc(=O)n2ccsc2n1)C1(c2ccccc2)CC1	nt	i	i	-98	nt	nt
O=C(/C=C/c1ccccc1)c1ccc2c(c1)OCCCCO2	i	?	?	i	?	?
CCc1ccc(C(O)(CC)C(CN2CCOCC2)c2ccccc2)cc1 (centres undefined)	i	i	i	-62.8	?	i
SMILES	HCV inhibitor	VACV mCherry inh	VACV Venus inh	HCMV antiviral	MARV entry inh	Lassa entry inh
CCOC(=O)Cc1csc(NC(=O)COc2ccc(C)c(C)c2)n1	i	i	i	i	i	i
CCN(CC)CCOCCOC(=O)C1(c2ccccc2)CCCC1	i	i	i	i	15.8µM	?
CCOc1ccc(NC2=C(Cl)C(=O)N(C3CCCCC3)C2=O)cc1	i	i	i	i	?	i
COc1ccc(C2CC(c3cccc(F)c3)=NN2c2ccc(S(N)(=O)=O)cc2)cc1 (centres undefined)	?	?	i	i	i	nt
COc1ccc2cc3c(N)nn(C(=O)c4ccc(F)cc4Cl)c3nc2c1	nt	i	i	-70.4	i	i
O=C(CCCN1C(=O)/C(=C/c2cccc(Br)c2)SC1=S)Nc1ccccn1	11.2µM	nt	nt	-101.5	?	i
CC(=O)c1ccc(S(=O)(=O)N2CCN(c3nc(-c4ccccc4)nc4ccccc34)CC2)cc1	nt	i	i	nt	nt	nt
O=C(C1CCOCC1)N1CC(=O)N2[C@@H](CO)[C@H](c3ccc(Br)cc3)[C@@H]2C1	nt	nt	nt	i	nt	nt
Clc1ccc(C(Cn2ccnc2)OCc2csc3c(Cl)cccc23)c(Cl)c1 (centres undefined)	12.6µM	i	i	i	nt	nt
CCNCc1nc2cc(Cl)ccc2c(=O)[nH]1	i	i	i	-69	i	i
N=c1n(CCO)c2ccccc2n1Cc1ccccc1Cl	22µM	i	i	i	?	?
CCOC(=O)Cc1nn(CC)c(=O)c2ccccc12	i	nt	nt	i	nt	nt
CCNc1ccc(S(=O)(=O)N(C)C)cc1NCC(=O)Nc1ccc(F)c(Cl)c1	?	i	i	-75	?	?
COc1cc(OC)c(NC(=O)CN(C)S(=O)(=O)c2ccc3c(c2)CCCC(=O)N3)cc1Cl	nt	i	i	i	nt	i
Cc1ccc2c(c1)CN(CCC(=O)NCc1cc(C)n(C)n1)CC(C)O2 (centres undefined)	nt	i	i	nt	nt	nt
O=C(C[N+]12CN3CN(CN(C3)C1)C2)c1ccc(Br)cc1	nt	i	i	nt	nt	nt
CCCCn1c(CN(C)Cc2ccccc2)nc2c1c(=O)n(C)c(=O)n2C	11.2µM	nt	nt	?	?	i
OC(Cn1ccnc1)c1ccc(Cl)cc1Cl (centres undefined)	i	i[1.46 µM]	i	i	i	i
COc1ccc2[nH]cc(CCN(C)C)c2c1	i	i	i	i	?	nt
CCC(C)NC(=O)c1ccc2nc(-c3cccs3)c(-c3cccs3)nc2c1 (centres undefined)	nt	i	i	nt	nt	nt
Cc1ccc(OCC(O)Cn2c(=N)n(CCN3CCCCC3)c3ccccc32)cc1 (centres undefined)	2.5µM	i	i	-82!	8.2µM	?
CCCCOC(=O)c1cccc(NC(=O)c2cc3ccccc3o2)c1	nt	i	i	i	nt	i
c1ccc(-n2cnnc2SCc2cn3ccsc3n2)cc1	i	nt	nt	i	?	i
C[C@@H]([C@H](O)c1ccc(O)cc1)N1CCC(Cc2ccccc2)CC1	nt	nt	nt	nt	21µM	nt
CCn1c(N2CCN(S(=O)(=O)c3ccc(OC)cc3)CC2)nc2ccccc21	10µM	i	i	i	?	8.9µM
SMILES	HCV inhibitor	VACV mCherry inh	VACV Venus inh	HCMV antiviral	MARV entry inh	Lassa entry inh
COC(=O)c1c(NC(=O)CCCOc2ccccc2C)sc2c1CCC2	nt	i	i	i	nt	i
COc1ccc(NC(=S)N(CCC(C)C)C2CCN(C(C)C)CC2)cc1Cl	4µM	i	i	-62	?	?
CC(=O)NC(Cc1ccc(Cl)cc1)C(=O)NCC(N)C(=O)c1ccccc1 (centres undefined)	nt	i	i	nt	nt	nt
N/C(=N\OC(=O)c1ccccc1Cl)c1cccc([N+](=O)[O-])c1	i	nt	nt	i	nt	nt
Cc1cccc(NC(=O)c2c(C)cc(C)nc2SCC(=O)c2ccccc2)c1	nt	i	i	i	?	i
Cc1cccc2nc(CNC(=O)CN3Cc4cc(Cl)ccc4OC(C)C3)cn12 (centres undefined)	nt	i	i	nt	nt	nt
O=C(CC1CCCCC1)N1CCCC(c2nc(-c3ccc(S(=O)(=O)N4CCCC4)cc3)no2)C1 (centres undefined)	?	i	i	-70.6	i	i
